From PubChem
Only some compounds are listed: those with a hit (about 13% of all), similar ones and a draw of the others.
L major viab – reduces viability of Leishmania major promastigotes | resazurin fluorescence viability | 9% of 200,000 active | inhibition, % at 10 µM; in the data active means inhibition above about 50%;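 further: promastigotes grown with compound for 44 hours at 28 °C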
CHOP inh – blocks CHOP induction under ER stress; 3.8% of 220,000 active; inhibition, % at 10 µM; CHO-K1 CHOP-promoter luciferase, tunicamycin-induced, 15-18 h;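 active means compounds that reduced the stress-induced luciferase reporter signal by more than about 70% of percent inhibition, limit read from the data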
RAM network inh – blocks the yeast RAM network; AID 868; 1.8% of 190,000 active; S. cerevisiae dse1pr::URA3 reporter, 5-FOA growth OD615, 2 d; analog-sensitive cbk1-as2 kinase mutant strain; inhibition, % at 50 µM;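 active means inhibition above a set limit, 3 SD over mean compound inhibition, cut at about 8.4% in these data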;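 further: inhibition rescues growth on 5-FOA so higher OD means more RAM inhibition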
WT yeast gro inh – growth inhibition of WT yeast, mitochondrial fusion screen | mitochondrial fusion phenotypic screen, WT strain | inhibition, % at 10 µM | 2.1% of 190,000 active; in the data active means inhibition above about 58%; tested in S. cerevisiae
Numbers stand for hits; . = inactive; / = not tested or not shown.

SMILES	L major viab	CHOP inh	RAM network inh	WT yeast gro inh
Nc1ccccc1C(=O)OCC(=O)Nc1ccc(Br)cc1F	.	.	.	.
Cc1nn(Cc2ccccc2)c(C)c1C(=O)OCC(=O)Nc1cc(S(C)(=O)=O)ccc1Cl	.	.	.	.
Cc1ccc(N(C)C(=O)Oc2ccc(C(=O)c3ccc(Cl)cc3)cc2)cc1	.	.	.	.
O=C(c1ccc(Cl)cc1)C1CCCN(Cc2cccc3cccnc23)C1 (stereo not drawn)	82.8	.	.	.
Cc1ncc(CN2CCCC(C(=O)c3ccc(C(C)(C)C)cc3)C2)s1 (stereo not drawn)	91.3	.	.	.
O=C(Cn1cnc2sc3c(c2c1=O)CCCC3)NCCC(=O)N1CCC2(CC1)OCCO2	.	.	.	.
N#CC1=C(N)Oc2c(c(=O)sc3ccccc23)C1c1cccnc1 (stereo not drawn)	81.1	.	.	.
CCCC[N+]1(C)[C@@H]2CC(OC(=O)[C@H](CO)c3ccccc3)C[C@H]1[C@@H]1O[C@@H]12 (stereo partly drawn)	/	.	/	.
CCn1cnc2c(Nc3cccc(Cl)c3)nc(N[C@@H]3CCCC[C@@H]3N)nc21	/	.	/	/
CC(NC1=NCCS1)c1ccccc1 (stereo not drawn)	.	.	.	.
O=C(c1ccc(Cl)cc1)C1CCCN(Cc2ccc3nonc3c2)C1 (stereo not drawn)	84.7	.	.	.
CCN(CC)CCCNC(=O)c1c(O)c2ccccc2n(Cc2ccccc2)c1=O	100.1	.	.	.
CC(=O)OC1N=C(c2ccccc2)c2cc(Br)ccc2N(C)C1=O (stereo not drawn)	.	.	.	.
Cc1ccc(/C=C2/C(=O)NC(=O)N(CCc3ccc(F)cc3)C2=O)o1	.	83.3	.	.
Cc1cccc(N2C(=O)NC(=O)/C(=C\c3ccc(N4CCOCC4)cc3)C2=O)c1	/	.	/	/
O=C(O)C1C2c3ccccc3C(c3ccccc32)C1C(=O)Nc1ccccc1 (stereo not drawn)	73	.	.	.
Cn1cccc1/C=C1/C(=O)NC(=O)N(C(C)(C)C)C1=O	/	.	/	/
CCn1cc(CN2CCCC(C(=O)c3cccc(OC)c3)C2)c(C)n1 (stereo not drawn)	78.2	.	.	.
COc1cccc(C(=O)C2CCCN(Cc3ccon3)C2)c1 (stereo not drawn)	.	.	.	.
O=P(NS(=O)(=O)c1ccc(Cl)cc1)(Oc1ccccc1)Oc1ccccc1	.	.	.	.
CCN(CC)CCNC(=O)c1c(O)c2ccccc2n(Cc2ccccc2)c1=O	89.5	.	.	.
N[C@@H](Cc1c[nH]c2ccccc12)c1nnc(SCc2ccc(Cl)cc2)o1	.	.	.	62
CCC(=O)N1c2ccc(S(=O)(=O)CCC(=O)N3CCC4(CC3)OCCO4)cc2CC1C (stereo not drawn)	.	.	.	.
CN(Cc1c[nH]c2ccccc12)C1CCCCC1	70.3	.	.	.
Cn1cccc1/C=C1\C(=O)NC(=O)N(CCC2=CCCCC2)C1=O	.	.	.	.
SMILES	L major viab	CHOP inh	RAM network inh	WT yeast gro inh
Cc1ccc(/C=C2\C(=O)NC(=O)N(CC3CCCO3)C2=O)s1 (stereo not drawn)	/	.	/	/
CCOc1ccc(N2C(=O)NC(=O)/C(=C\c3ccc(N4CCOCC4)cc3C)C2=O)cc1	.	.	.	.
Cc1ccccc1CN1CCN(Cc2ccccc2)CC1	.	.	.	.
Cc1ncc(CN2CCCC(C(=O)c3cccc(Cl)c3)C2)s1 (stereo not drawn)	85.0	.	.	.
c1ccc(CN2CCN(Cc3ccc4c(c3)OCCO4)CC2)cc1	79.7	.	.	.
CC(C)N1CCN(c2ccc(O)cc2)CC1	55.8	.	.	.
c1ccc2c(CN3CCCCCCC3)c[nH]c2c1	98.2	.	.	.
CCOP(=O)(OCC)/C(C#N)=C/c1ccoc1	/	.	/	/
CC1CN(c2ccc([N+](=O)[O-])cc2Cl)CCN1 (stereo not drawn)	.	.	.	.
COC(=O)c1c(C)[nH]c(C(=O)C(Cc2ccccc2)N(C)C)c1C (stereo not drawn)	99.8	.	.	.
O=C1NC(=O)N(c2ccccc2)C(=O)/C1=C\c1ccccc1[N+](=O)[O-]	/	.	/	/
CCOC(=O)C(O)(c1ccc(N(CC)S(=O)(=O)c2ccccc2)cc1)C(F)(F)F (stereo not drawn)	99.6	.	.	.
C=CCN1C(=O)NC(=O)/C(=C/c2cc3c4c(c2)CCCN4CCC3)C1=O	93.1	.	.	.
COc1cccc(C(=O)C2CCCN(Cc3cnn(C(C)C)c3)C2)c1 (stereo not drawn)	71.0	.	.	.
COc1cc(/C=C2/C(=O)NC(=O)N(c3ccccc3)C2=O)ccc1O	.	.	.	.
CN(C)C=C1C(=O)N(C2CCCCC2)C(=O)N(C2CCCCC2)C1=O	.	77.0	.	.
O=c1c2ccccc2nc(/C=C/c2ccc(O)cc2)n1-c1cccc(O)c1	.	71.0	.	.
CC(C)CCn1c(=O)c(C(=O)Nc2ccccc2S(N)(=O)=O)c(O)c2ccccc21	99.7	92.1	.	.
Clc1cnc(Oc2ccc(Oc3ncc(Cl)cc3Cl)cc2)c(Cl)c1	.	.	.	.
CC12CCC3C(CCC4=C(O)C(=O)CCC43C)C1CCC2=O (stereo not drawn)	/	.	/	/
O=C(c1cccc(C(F)(F)F)c1)C1CCCN(Cc2ccccc2O)C1 (stereo not drawn)	83.5	.	.	.
O=[N+]([O-])c1ccc(C2C3C(c4ccccc4)=NC4(CCCC4)N32)cc1 (stereo not drawn)	.	.	.	.
CCN(CC)P(c1n(C)cc[n+]1C)N(CC)CC	.	.	.	.
Cc1ccc(OCC(=O)N2CCN(CC3CC4C=CC3C4)CC2)cc1 (stereo not drawn)	77.7	.	.	.
O=C1CN=C(c2ccc[nH]2)c2cc(Cl)ccc2N1	/	.	/	/
SMILES	L major viab	CHOP inh	RAM network inh	WT yeast gro inh
CC(C)CC(=O)NC(Oc1ccc(Cl)cc1)C(Cl)(Cl)Cl (stereo not drawn)	.	72.0	.	.
CC(C)C(=O)c1cn(Cc2ccccc2C#N)c2ccccc12	.	77	.	.
CCN(CC)CCCC(C)N=C(c1ccccc1)c1c(O)n(C)c(=O)n(C)c1=O (stereo not drawn)	95.0	.	.	.
CN1CCN(c2ccc([N+](=O)[O-])c(NCC3CCCO3)c2)CC1 (stereo not drawn)	.	.	.	.
O=C1NC(=O)N(CCC2=CCCCC2)C(=O)/C1=C\c1cccs1	55.0	93.9	.	.
COc1cc(/C=C/[N+](=O)[O-])ccc1O	96.7	.	.	.
CN1CCN(c2ncc(C=O)s2)CC1	.	.	.	.
CC(=O)c1ccc2c(c1)C1C(Cl)C(Sc3ccccc3[N+](=O)[O-])CC1C(C(=O)O)N2 (stereo not drawn)	.	.	10.8	.
Cc1cccc(CN2CCCC(C(=O)c3cccc(OC(C)C)c3)C2)n1 (stereo not drawn)	59.8	.	.	.
O=C1NC(=O)N(CCc2ccc(F)cc2)C(=O)/C1=C/c1ccco1	.	.	.	.
CN1CCc2nc(SCc3ccccc3Br)c(C#N)cc2C1	64.8	.	.	.
CC(Cc1ccccc1)[n+]1cc(/N=C(\[O-])Nc2ccccc2)on1 (stereo not drawn)	.	.	.	.
CC(C)(C)NCC(O)c1ccccc1Cl (stereo not drawn)	/	.	/	/
